FBW7 activator: FBW7 E3 ligase activators, primary screen, biochemical, AlphaScreen, human | normalized activity (activation), % at 26.1 µM | hit rate 0.13% among 650,000 | AlphaScreen FBW7–phospho-cyclin E peptide binding, activator screen | AID 1259310, 2017; in the data active = normalized activity above about 1.9%;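 also: purified mutant Fbw7 with reduced substrate affinity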
TEAD-YAP inh: TEAD-YAP interaction inhibition, primary screen, TEAD-YAP interaction inhibitor project, luminescence, HEK-TIYL cells | TEAD-Gal4/YAP UAS-luciferase luminescence | inhibition, % at 9.12 µM | hit rate 1.4% among 640,000 | AID 1259422, 2018; in the data active = inhibition above about 32%
GPR151 activ: activators of human GPR151, primary screen, cell-based, PathHunter beta-arrestin, luminescence; hit rate 1% among 650,000; PathHunter beta-arrestin GPR151 cells; activation, % at 11.2 µM; G-protein coupled receptor 151 (Homo sapiens), Q8TDV0; in the data active = activation above about 4.9%
Target sequence (Q8TDV0 whole entry, looked up): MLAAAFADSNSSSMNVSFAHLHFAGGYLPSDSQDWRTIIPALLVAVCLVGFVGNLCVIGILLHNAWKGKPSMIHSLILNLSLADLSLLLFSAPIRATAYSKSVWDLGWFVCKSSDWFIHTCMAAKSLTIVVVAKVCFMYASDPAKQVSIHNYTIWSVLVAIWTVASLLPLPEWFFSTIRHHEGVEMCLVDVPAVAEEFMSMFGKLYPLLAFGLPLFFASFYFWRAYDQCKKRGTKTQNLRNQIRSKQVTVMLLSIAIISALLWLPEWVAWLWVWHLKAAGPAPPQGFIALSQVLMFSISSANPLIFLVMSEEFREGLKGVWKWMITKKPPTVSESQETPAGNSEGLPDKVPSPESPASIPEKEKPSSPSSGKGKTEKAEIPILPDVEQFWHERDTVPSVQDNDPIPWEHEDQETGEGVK
MITF primary: MITF inhibitors, primary screen, biochemical, AlphaScreen, human | AlphaScreen MITF homodimerization, bead proximity signal | hit rate 0.91% among 650,000 | Microphthalmia-associated transcription factor (Homo sapiens), O75030 | inhibition, % at 2.6 µM; in the data active = inhibition above about 50%
Of the large screens only hits and unclear results are named; the others gave an inactive call; ! = not active in a repeat. Rows were chosen to be rich in hits. Some 3.4% of all compounds tested hit in one or more screens of this group.

CN(C)c1ccc(C2N(O)C3CCCCC3N2O)cc1 (stereo not given)	TEAD-YAP inh 34
Cc1c(S(=O)(=O)NCCc2c[nH]c3ccccc23)c(=O)n(C)c(=O)n1C	none
O=c1c(-c2ccc(O)cc2)coc2cc(O)cc(O)c12	TEAD-YAP inh 44!
C=CCN1C(=O)/C(=C\c2ccc(OC)cc2OC)SC1=S	none
O=CN1CCN(C(=O)COc2ccc(Br)cc2)CC1	none
O=C(COC(=O)c1n[nH]c2ccccc12)Nc1ccc2c(c1)C(=O)c1ccccc1C2=O	none
COc1cc(C2CC(=O)Nc3cc4c(cc32)OCO4)c(Br)c(OC)c1OC (stereo not given)	TEAD-YAP inh 51.1
COc1ccc(-c2cncc(C(=O)NCCOc3ccccc3)c2)cn1	none
NNC(=O)/C(=C\c1cccs1)NC(=O)c1ccccc1	TEAD-YAP inh 33.5
COc1cccc2sc(Nc3nc(-c4cccnc4)cs3)nc12	TEAD-YAP inh 39
Cc1cncc2cccc(NC3CCN(C(=O)C(N)c4ccc(Cl)cc4)CC3)c12 (stereo not given)	none
CC(=O)NC1CCN(C(=O)Nc2ccccc2)CC1	FBW7 activator 2.1
O=C(NCC1CCC2(CCN(C(=O)c3cccc(Cl)c3)CC2)O1)c1ccccn1 (stereo not given)	none
Cn1c(Nc2nc(Nc3ccc(N4CCOCC4)cc3)c3ncn(-c4ccsc4)c3n2)nc2ccccc21	TEAD-YAP inh 34.8
O=C(CSc1ccc2nnc(-c3ccncc3)n2n1)NCCc1ccccc1	FBW7 activator 2.0
O=C(Nc1cccc2cnccc12)c1cccc(S(=O)(=O)N2CCOCC2)c1	none
O=C(CN1C(=O)C2(SCC(=O)N2c2ccc(F)cc2)c2ccccc21)NCCc1ccccc1 (stereo not given)	none
CC(=O)Oc1cc(N2CCOCC2)c(OC(C)=O)c2c1C(=O)c1ccccc1C2=O	TEAD-YAP inh 64
CC(=O)N1CCc2c(sc(NC(=O)c3cc([N+](=O)[O-])ccc3Cl)c2C#N)C1	none
Cc1c(C(C)NC(=O)C2CCOCC2)cnn1-c1ccccn1 (stereo not given)	none
COc1ccc(C2(CC(=O)N3CCCC(O)C3)CC(=O)N(CCC(C)C)C2=O)cc1 (stereo not given)	none
O=C(Nc1ccc(NC(=O)c2cccs2)cc1)c1cccc(F)c1	none
CCOC(=O)c1c(N)sc(C(=O)Nc2cccc(Cl)c2)c1C	TEAD-YAP inh 50
O=C1NC(=S)N(c2ccc(F)cc2)C(=O)/C1=C\c1ccc2c(c1)OCCO2	MITF primary 71
O=C(Cn1nnc(-c2ccccc2Cl)n1)Nc1ccccc1C(F)(F)F	none
CC(C)n1cnc2c(NC3CCN(Cc4ccccc4)CC3)nc(-c3ccc(C(=O)N4CCN(C)CC4)cc3)nc21	TEAD-YAP inh 58
O=C(Nc1nc(-c2ccc(Br)cc2)cs1)c1ccc(S(=O)(=O)N2CCCC2)cc1	none
CC(C)Cn1c(N)c(C(=O)COC(=O)c2ccc(C(F)(F)F)cc2)c(=O)n(C)c1=O	none
CCCc1cc(-c2onc(C)c2-c2ccc3c(c2)OCCCO3)c(O)cc1OC	none
Cc1ccc(C)n1-c1ccc(C(=O)NCC(=O)O)cc1	MITF primary 66
Cc1ccc(/C=N/NC(=O)COc2ccc(Cl)cc2[N+](=O)[O-])s1	none
COc1cccc(OC)c1C(=O)Nc1ccc(-c2cn3c(C)csc3n2)cc1	TEAD-YAP inh 38.1
COC(=O)c1ccc(CSc2nc(C)[nH]c2[N+](=O)[O-])o1	none
O=C1CCC(=O)N1c1cc([N+](=O)[O-])ccc1F	none
Oc1c(C(Nc2ccccn2)c2ccco2)ccc2cccnc12 (stereo not given)	TEAD-YAP inh 63
COc1ccc(NC(=O)NCc2noc3ccccc23)c(OC)c1	none
CCOC(=O)c1ccc(Nc2c(-c3ccc(Cl)cc3)c(=O)c2=O)cc1	none
Cc1ccccc1Nc1nc(Cl)c(C=O)s1	TEAD-YAP inh 40
CC(C)(C)C(=O)Nc1nc(COc2ccccc2)cs1	none
COc1cccc(C(=O)N[C@H]2C[C@H]3C(=O)N[C@H](CO)C(=O)N3C2)c1	none
Nc1nc(NCc2ccccc2)cc(N2CCCC2CO)n1 (stereo not given)	TEAD-YAP inh 44.8
COc1ccccc1N1C(=O)NC(=O)/C(=C\c2ccco2)C1=O	MITF primary 62
CCC(C)NC(=O)CCNC(=O)c1ccc2c(c1)OCO2 (stereo not given)	none
CCCOc1ccc(C2C(C(=O)OC)=CN(CCC)C=C2C(=O)OC)cc1	FBW7 activator 3.0
C=CCN(c1ccccc1)S(=O)(=O)c1ccc(F)c(C(=O)Nc2ccc(OCC)cc2)c1	TEAD-YAP inh 39
CC1Cc2ccccc2N1C(=O)CSc1nnc(Cc2ccccc2)n1C (stereo not given)	TEAD-YAP inh 49
CC1=C(C(=O)Nc2cccc(F)c2)C(c2ccsc2)C2=C(CC(C)(C)CC2=O)N1 (stereo not given)	TEAD-YAP inh 53.5
CC(=O)/C=C/c1ccc(OCc2ccccc2)cc1	TEAD-YAP inh 44
CC1CCCN(c2ncnc(N)c2[N+](=O)[O-])C1 (stereo not given)	TEAD-YAP inh 62
COc1ccc(-c2nnc3n2N=C(c2ccc(C)cc2)CS3)cc1OC	TEAD-YAP inh 52
C/C(=N/NC(=O)c1nc2nc(C)cc(C)n2n1)c1ccc(O)cc1	none
Cc1ccc(S(=O)(=O)N2CCc3ccccc32)cc1[N+](=O)[O-]	TEAD-YAP inh 56.1
Cn1c(-c2ccccc2)cnc1NC(=O)c1ccc(F)cc1	TEAD-YAP inh 49.1
OC[C@@H]1CCCN1c1ccnc2c(-c3ccc(F)c(Cl)c3)cnn12	TEAD-YAP inh 83
NC(=O)c1ccccc1Nc1cc(NC(=O)Cc2ccc(F)cc2)ncc1C(F)(F)F	TEAD-YAP inh 95.3
O=C1CCCC2=C1C(c1cccc(O)c1)NC(=S)N2 (stereo not given)	TEAD-YAP inh 65
COCCCNCCCOc1c(C)cccc1C(C)(C)C	none
CC(=O)Oc1ccc(C(=O)O/N=C(\N)c2ccncc2)cc1	TEAD-YAP inh 32
CCCCN(c1ccccc1)c1ncnc(N)c1[N+](=O)[O-]	none
Cc1ccccc1OC(C)C(=O)NCc1ccc2c(c1)OCO2 (stereo not given)	none
Cc1c(Cl)cccc1NC(=O)CSc1nc2c(-c3ccccc3)csc2c(=O)n1C	none
Cc1ccc(C(=O)Nc2nnc(-c3ccc(F)cc3)s2)cc1C	none
Cc1cc2nc3c(nc2cc1C)-c1ccccc1C3=O	TEAD-YAP inh 33.3
Cc1nc(NC(=O)c2ccco2)ccc1I	TEAD-YAP inh 39
O=C(O)Cn1cnc([N+](=O)[O-])c1	none
CCOc1cc(S(=O)(=O)NCc2ccncc2)ccc1F	TEAD-YAP inh 54
Cc1ccccc1OCC(=O)Nc1cccc(NC(=O)COc2ccccc2C)n1	none
COc1ccc(C(=O)Nn2c(SCC(=O)c3ccc(F)cc3)nc3ccccc3c2=O)cc1	TEAD-YAP inh 46
CNC(=O)c1cncnc1Nc1cc(Nc2ccc3c(c2)CC(=O)N3)ncc1C(F)(F)F	none
